Most compounds without a hit are left out; they make up all but 6% or so of the library.
D1 potentiator – human D1 dopamine receptor positive modulation; HEK293 TREx D1 cells, calcium flux, dopamine EC20 potentiation; potentiation, % at 10 µM; 360,000 compounds, 0.036% hits; in the data active means potentiation above about 30%
D1 antagonist – antagonists of human D1 dopamine receptor; P21728; HEK293 TREx D1 cells, calcium flux, dopamine EC80; active compounds read low; activity change, negative = inhibition, % at 10 µM; 360,000 compounds, 3.2% hits; AID 504652; in the data active means activity change below about -30%
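Antagonism measured as reduced calcium response to an EC80 dopamine addition following 180 s compound pre-read; cells were inducible HEK293 Trex D1 plated overnight at 30 C, read kinetically at 1 cycle/sec.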
D1 agonist – agonists of human D1 dopamine receptor | HEK293 T-REx D1 cells, calcium flux, agonist mode | P21728 | activation, % at 2 µM | AID 504660 | 360,000 compounds, 1% hits; in the data active means activation above about 30%
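Inducible HEK293 T-REx D1 cells, force-coupled to calcium signalling, were plated at 4000 cells/well with tetracycline and held overnight at 30 C. After no-wash calcium dye loading, compound-evoked calcium rise over 180 s flagged agonists.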
D3 ag – agonists of human D3 dopamine receptor; D3R DiscoveRx beta-arrestin cells, luminescence, 90 min; max activation, %; 410,000 compounds, 0.58% hits; AID 652048; in the data active means max activation above about 30%
Target sequence (P35462 whole entry, looked up): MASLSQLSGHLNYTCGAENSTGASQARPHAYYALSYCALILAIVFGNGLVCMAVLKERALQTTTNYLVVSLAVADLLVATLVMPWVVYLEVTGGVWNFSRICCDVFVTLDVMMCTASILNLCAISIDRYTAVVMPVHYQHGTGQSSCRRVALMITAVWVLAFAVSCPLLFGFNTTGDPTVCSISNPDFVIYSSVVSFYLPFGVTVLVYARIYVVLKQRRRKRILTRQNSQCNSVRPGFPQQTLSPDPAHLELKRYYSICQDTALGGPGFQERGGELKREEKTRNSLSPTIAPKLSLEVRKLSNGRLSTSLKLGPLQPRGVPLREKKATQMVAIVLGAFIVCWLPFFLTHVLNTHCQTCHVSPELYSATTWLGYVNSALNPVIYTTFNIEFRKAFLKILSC
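Cells at 1500/well, incubated overnight, then treated with pinned compounds (dopamine as control) for 90 min at 37 degrees C. DiscoveRx reagent added for 30 - 60 minutes at room temperature; luminescence read.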
D3 antag – antagonists of human D3 dopamine receptor; 360,000 compounds, 2.5% hits; max response, negative = inhibition, %; AID 652054; P35462; D3R cells, DiscoveRx beta-arrestin luminescence, antagonist mode; active compounds read low; in the data active means max response below about -50%; inconclusive means no clear call, values can overlap the other calls
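Cells expressing the human receptor were seeded at 1500 cells/well, incubated overnight at 37 degrees C in 5% CO2, then exposed to library compounds with dopamine controls for 90 minutes at 37 degrees C before luminescent detection.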
Hits are given with their value; . = inactive; ? = inconclusive; / = not tested or not shown.

SMILES	D1 potentiator	D1 antagonist	D1 agonist	D3 ag	D3 antag
O=C(CSc1ccc(Cl)cc1)N1N=CCC1c1ccccc1 (centres undefined)	.	.	.	.	.
Cc1ccc(Cn2c(CN3CCN(c4cccc(Cl)c4)CC3)nc3c2c(=O)n(C)c(=O)n3C)cc1	.	.	.	.	/
Cc1ccc(-c2nc3ccccn3c2Nc2ccc3c(c2)OCO3)cc1	.	.	.	.	/
CCC(=O)N(CCc1ccccc1)Cc1cc2cccc(C)c2[nH]c1=O	.	-43	.	.	.
CCOC(=O)c1c(NC(=O)c2ccc(S(=O)(=O)N3CCC(C)CC3)cc2)sc2c1CCN(CC)C2	.	.	.	.	/
COc1ccc2nc(C)cc(NCc3ccc(F)cc3)c2c1	.	.	85	.	.
CC1CN(C(=O)N2CCC(C(=O)NC3CCCCCC3)CC2)c2cc(Cl)ccc2O1 (centres undefined)	.	.	.	.	/
CCc1ccc(-c2nc(CN3CCC(C(=O)N4CCN(c5ccccc5)CC4)CC3)c(C)o2)cc1	.	-35.0	43.2	.	.
Fc1ccc(NC(=S)NCc2cccnc2)cc1	.	.	.	.	.
Nn1c(CN2CCCCC2)nc2ccccc2c1=O	.	.	.	.	-91
CC1CCN(S(=O)(=O)c2ccc(NC(=O)CN3CCCC3)cc2)CC1	.	.	36	.	.
NC(=O)CCC(NC(=O)c1ccc(Cl)cc1)C(=O)O (centres undefined)	.	.	.	.	.
CCCn1nc([N+](=O)[O-])c(C(C#N)c2nc3ccccc3o2)c(Cl)c1=O (centres undefined)	.	.	.	.	-61
c1ccc(COc2ccc(OCCN3CCCC3)cc2)cc1	.	.	48	.	.
CCC(=O)c1ccccc1OCCCn1cncn1	.	-31	.	.	.
Cc1ccccc1-n1c(SCC(=O)c2c(N)n(C3CC3)c(=O)[nH]c2=O)nnc1N1CCOCC1	.	.	.	.	.
CCOc1ccc(NC(=O)NC2CCCc3ccccc32)cc1 (centres undefined)	.	.	.	.	.
CN(CCOCCOc1ccc2ccccc2c1)Cc1ccccc1	.	.	.	.	-64.1
O=S(=O)(Nc1cccnc1)c1ccc(Cl)c(C(F)(F)F)c1	.	-38	.	.	-51
CCOC(=O)[C@@H]1[C@H]2COc3ccccc3[C@@H]2N2C(=O)N(c3cccc(Cl)c3)C(=O)[C@@]12C	.	.	.	.	.
Cc1ccccc1Cn1c(SCc2ccc(C(=O)NCc3cccs3)cc2)nc2ccncc21	.	.	.	.	/
CC(=O)N1CCCc2cc(S(=O)(=O)NCCC3=CCCCC3)ccc21	.	-30	.	.	.
CCOC(=O)C1CCN(S(=O)(=O)c2cccc3nonc23)CC1	.	.	.	.	.
O=C1CCN(Cc2ccccc2)CCN1[C@H](CO)Cc1ccccc1	.	.	.	.	.
O=C(N/N=C\c1cccc(F)c1)c1ccc(Cn2cc(Br)c([N+](=O)[O-])n2)o1	.	.	.	.	-87
SMILES	D1 potentiator	D1 antagonist	D1 agonist	D3 ag	D3 antag
Cc1ccc(S(=O)(=O)NC2CC(C)(C)N(O)C(C)(C)C2)cc1	.	.	.	.	.
Cc1ccc(S(=O)(=O)N2CCN(CC(=O)N/N=C\c3ccc(Cl)c([N+](=O)[O-])c3)CC2)cc1	.	.	.	.	.
Nc1nnc(SCC(=O)N2CCc3ccccc3C2)s1	.	.	.	.	.
Cc1cc(F)ccc1-c1cc(C(=O)NCc2ccccc2)[nH]n1	/	/	/	.	-89
O=C(C1CC1)N1CCN(Cc2ccccc2)CC1	/	/	/	.	.
Cn1c(=O)c2nc3ccc(NC(=O)C(F)(F)F)cc3nc2n(C)c1=O	.	.	.	.	/
Cc1ccc(S(=O)(=O)N2[C@@H](c3cccc(Cl)c3)C(C(=O)O)=CC[C@H]2c2ccc(C(C)C)cc2)cc1	.	-35.1	.	.	.
Cc1ccc(CNC(=O)Cn2c(=O)cc(C)c3c(C)nn(-c4cccc(F)c4)c32)cc1	.	.	.	.	/
O=C(c1cc2sccc2n1Cc1ccccc1)N1CCCc2ccccc21	.	.	.	.	.
C1CCC(C(CC2CCCCN2)C2CCCCC2)CC1 (centres undefined)	.	.	135.7	.	.
